# According to PubChem BioAssay (Tox21):
# Unmarked numbers belong to inactive results. The call rests on the fitted dose curve; in most records, active means well fitted curve in the direction sought with a large enough effect in the repeat runs; inconclusive means weak or mixed curves; inactive means flat fitted curve, though single readings scatter.
# Assay: qHTS assay to test for compound auto fluorescence at 590 nm (red) in HEK293 cells (AID 720679)
# Details: red autofluorescence 540/590 nm; series mostly up to 91.3 µM; fluorescence, % of fluorescent control: at the top concentration
# Description: National Center for Advancing Translational Sciences [NCATS]
# NIH Chemical Genomics Center [NCGC]
# U.S. Environmental Protection Agency [EPA]
# National Institutes of Environmental Health Sciences [NIEHS]
# National Toxicology Program [NTP]
# U.S. Food and Drug Administration [FDA]
# Compound auto fluorescence often interferes with screening of the compound library against various biological targets and signaling pathways. Some of these compounds may have fluorophoric properties. Such properties may interfere with the assay outputs resulting in false positives and/or negatives. To decrease such complications and ensure the compound activities are relevant in terms of biological response, the Tox21 10K compound library was screened for auto fluorescence.
# From the fluorophores used as reporter signals in our screening assays, the auto fluorescence equivalencies of compounds against three fluorophores have been evaluated: Triamterene, Fluorescein and Rose Bengal sodium for blue, green and red fluorescence, respectively. The fluorescence intensities were measured using Excitation/Emission wavelengths at 405/460nm, 485/535nm and 540/590nm for blue, green and red labels, respectively. This assay includes the red fluorescence data.
# Tox21 Assay Protocol Summary:
# 2,000 HEK293 cells in 5 uL of culture medium containing 10% dialyzed FBS per well were dispensed into black wall/clear bottom 1536-well plates using a Multidrop Combi Dispenser (Thermo Scientific). The assay plates were incubated for 4-5 hr at 37C to allow cell attachment to the well bottom, followed by the transfer of 23 nL compound or DMSO vehicle by a pintool work station (Kalypsys, San Diego, CA). After the assay plates were incubated overnight at 37C and 5% CO2, fluorescence intensities in the assay plates were measured by an Envision (PerkinElmer, Shelton, CT) plate reader using three labels for measuring blue, green and red fluorescence at […] 460, 535 and 590nm respectively.
# On the % scale 0 is the no-effect control and ±100 the full control effect.
row,Structure (SMILES),"fluorescence, % of fluorescent control"
1,CC(C)c1cccc(C(C)C)c1N,0.166%
2,CCCCCOC(=O)Nc1nc(=O)n([C@@H]2O[C@H](C)[C@@H](O)[C@H]2O)cc1F,-0.104% [at 46 µM]
3,CCCC=O,-0.549%
4,CCCCCCCCCCCl,-0.21% [at 95.7 µM]
5,CCCC(=O)O[C@]1(C(=O)CCl)[C@@H](C)C[C@H]2[C@@H]3CCC4=CC(=O)C=C[C@]4(C)[C@@]3(F)C(=O)C[C@@]21C,-0.0368% [at 46 µM]
6,Cc1ccc(N)cc1[N+](=O)[O-],-0.378%
7,Nc1[nH]c(=O)ncc1F,0.0902% [at 18.6 µM]
8,CCO[Si](CCCN=C=O)(OCC)OCC,-0.433%
9,O=C1OC(=O)c2cc([N+](=O)[O-])ccc21,-0.586%
10,CCCOCC(C)OCC(C)O (stereo not given),-0.183% [at 95.7 µM]
11,C=CC(=O)N1CCOCC1,-0.457%
12,Cn1ccc2cc3c(cc21)CCN3C(=O)Nc1cccnc1,0.0108% [at 46 µM]
13,CC(C)(C)N(CCO)CCO,0.13% [at 95.7 µM]
14,O=C1C(CCS(=O)c2ccccc2)C(=O)N(c2ccccc2)N1c1ccccc1 (stereo not given),0.179% [at 18.6 µM]
15,NC(=O)CCCCC1CCSS1 (stereo not given),-0.0466% [at 46 µM]
16,COC(=O)c1ccc(C(=O)OC)c(C(=O)OC)c1,0.0569%
17,Cc1cc(C)cc(OCC2CNC(=O)O2)c1 (stereo not given),0.0018% [at 46 µM]
18,CCCCNc1ccccc1,-0.415%
19,CC12CCC(CC1=O)C2(C)C (stereo not given),-0.0948%
20,O=C(O)c1ccccc1S,0.0419% [at 46 µM]

row,Structure (SMILES),"fluorescence, % of fluorescent control"
1,C=C(C)[C@@H]1CCC2=CC(=O)C[C@@H](C)[C@]2(C)C1,-0.786%
2,COC(=O)CCCC(=O)O,-0.163%
3,Cc1nc(-c2ccc(OCC(C)C)c(C#N)c2)sc1C(=O)O,0.146% [at 46 µM]
4,O=Cc1ccccc1[N+](=O)[O-],-0.406%
5,Nc1nc2c(ncn2CCC(CO)CO)c(=O)[nH]1,0.0622% [at 46 µM]
6,OCC(CO)(CO)COCC(CO)(CO)CO,-0.0628%
7,COC[C@H](c1ccc(C(F)(F)F)cc1)N1CCN(C2(C)CCN(C(=O)c3c(C)ncnc3C)CC2)C[C@H]1C,0.0289% [at 46 µM]
8,NC(=O)c1c(Cl)cccc1Cl,-0.188%
9,OC1OC[C@@H](O)[C@H](O)[C@H]1O (stereo not given in full),-0.779%
10,COc1cccc(Br)c1,0.163%
11,CC1(C)SC(C)(C)SC(C)(C)S1,0.0681%
12,CCCCCCCCCCCCCCCCCCOCC(O)CO (stereo not given),0.159% [at 46 µM]
13,N#CCN(CC#N)CCN(CC#N)CC#N,0.184%
14,C=C(C)C(=O)NCCCN(C)C,-0.61%
15,CCN1CCCC1CNC(=O)c1cc(S(N)(=O)=O)ccc1OC (stereo not given),-0.0669%
16,CCCCCCC(=O)OCC,-0.119%
17,CCCOc1ccccc1-c1nc2n[nH]nc2c(=O)[nH]1,-0.0921% [at 46 µM]
18,CCCCCCCCCCCCCCC,-0.0423%
19,C=C[Si](OC)(OC)OC,-0.112%
20,CCCCCCCCC=O,-0.0418%
